# PubChem BioAssay
# Activity calls are given as the source filed them.
# Tests used:
# [1] = binders of probe aFSTL3 on microarray, primary screen, stem cell growth factor project, biochemical, small-molecule microarray, fluorescence 635/667 (AID 1064); settings: higher = more signal;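 further: measures binding of the biotinylated anti-FSTL3 antibody to printed compounds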
# [2] = binders from COS7 lysate, DM2A8 probe, primary screen, torsin A project, cell lysate, small-molecule microarray, fluorescence 635/667 (AID 1065); settings: higher = more signal, COS7 lysate expressing mutant human TOR1A
# [3] = binders of probe aFGF2 on microarray, primary screen, stem cell growth factor project, biochemical, small-molecule microarray, fluorescence 635/667 (AID 1067); settings: higher = more signal;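 further: measures binding of biotinylated aFGF2 protein to printed compounds on slides; z-score merges feature fluorescence and signal-to-noise across triplicate slides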
# [4] = binders of probe aFGF10 on microarray, primary screen, stem cell growth factor project, biochemical, small-molecule microarray, fluorescence 635/667 (AID 1071); settings: higher = more signal;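 further: score merges 667 nm spot intensity and signal to noise from triplicate slides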
# [5] = molecular target: Neurogenic locus notch homolog protein 2 (Homo sapiens) (UniProt Q04721); assay: Notch2 binders on small-molecule microarrays, primary screen, biochemical, small-molecule microarray, 635 nm fluorescence, stem cell growth factors (AID 1073); settings: Notch2 binding, higher = more signal
# [6] = molecular target: Pro-neuregulin-1, membrane-bound isoform (Homo sapiens) (UniProt Q02297); assay: NRG1 binders on small-molecule microarrays, primary screen, psychiatric disease protein project, biochemical, small-molecule microarray, fluorescence 635/667 (AID 1075); settings: NRG1 binding, 635 nm fluorescence, higher = more signal;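 further: score combines 667 nm spot fluorescence with signal to noise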
# [7] = tested on: Neuregulin-1 EGF-like domain; assay: binders of neuregulin-1 EGF-like domain, primary screen, biochemical, small-molecule microarray, 635 nm fluorescence (AID 1081); settings: small-molecule microarray binding, higher = more signal;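 further: binding of the protein to compounds printed on small-molecule microarray slides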
# [8] = FRG1 promoter luciferase signal modulators, primary screen, FRG1 inhibition for FSHD, cell-based, C2C12 myotubes, firefly/Renilla luciferase, luminescence (AID 1084); settings: higher = more signal, called active from +8 up or from −8 down
# [9] = binders of probe aFST on microarray, primary screen, stem cell growth factor project, biochemical, small-molecule microarray, fluorescence 635/667 (AID 1086); settings: higher = more signal;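 further: score merges 667 nm fluorescence with signal-to-noise of each printed compound spot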
# [10] = binders of probe aHhip on microarray, primary screen, stem cell growth factor project, biochemical, small-molecule microarray, fluorescence 635/667 (AID 1087); settings: higher = more signal;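 further: score merges spot fluorescence at 667nm with spot signal to noise ratio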
# [11] = tested on: PRMT1 (protein arginine N-methyltransferase 1); assay: PRMT1 binders on small-molecule microarrays, primary screen, biochemical, small-molecule microarray, 635 nm fluorescence (AID 1088); settings: small-molecule microarray binding, higher = more signal;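 further: binding of Prmt1 protein to compounds spotted on small-molecule microarray slides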
# [12] = yeast growth modulation, basal conditions, primary screen, YJM789 clinical isolate, OD600, 24 h (AID 1089);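 further: growth of clinical yeast isolate S. cerevisiae YJM 789 seeded 1000 cells per well; test concentration not given here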; settings: S. cerevisiae YJM789 growth, higher = more signal, called active from +8 up or from −8 down
# [13] = fission yeast growth modulation, primary screen, strain 972, OD600, 24 h, no modulator (AID 1090);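 further: basal condition with compound alone and no growth modifier present; test concentration not given here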; settings: S. pombe 972 growth, higher = more signal, called active from +8 up or from −8 down
# [14] = S. cerevisiae growth modulation with rapamycin, primary screen, strain BY4716, OD600, 96 h (AID 1091); settings: higher = more signal, called active from +8 up or from −8 down; further: test concentration not given here
# [15] = molecular target: Torsin-1A-interacting protein 2 (Homo sapiens) (UniProt Q8NFQ8); assay: LULL1 binders on small-molecule microarray, primary screen, cell lysate, human LULL1 lysate, 635/667 nm fluorescence (AID 1092); settings: hLULL1 lysate binding, 635 nm fluorescence, higher = more signal;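 further: probe is lysate of COS7 cells overexpressing human LULL1; score merges per-feature 667 nm fluorescence with signal-to-noise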
# [16] = E. coli growth modulation, two-sided OD650, primary screen, E. coli filamentation project, strain DRC41, 24 h (AID 1093); settings: OD650, 24 h, higher = more signal, called active from +8 up or from −8 down;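 further: MC1000 strain lacking acrAB efflux and sulA so SOS filamentation is blocked; test concentration not given here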
# [17] = small-molecule microarray binders of probe aLefty2, primary screen, biochemical, biotinylated probe, 635/667 nm fluorescence (AID 1094); settings: higher = more signal;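 further: score merges spot fluorescence near 667 nm with spot signal-to-noise ratio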
# [18] = tested on: Noggin (protein binding on small-molecule microarray); assay: Noggin binders on small-molecule microarray, primary screen, biochemical, 635/667 nm fluorescence (AID 1095); settings: 635 nm fluorescence, higher = more signal;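 further: score merges 667 nm feature fluorescence with signal to noise over triplicate slides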
# [19] = molecular target: Neurogenic locus notch homolog protein 3 (Homo sapiens) (UniProt Q9UM47); assay: NOTCH3 binders on small-molecule microarray, primary screen, biochemical, 635/667 nm fluorescence (AID 1096); settings: NOTCH3 binding, 635 nm fluorescence, higher = more signal
# [20] = small-molecule microarray binders of probe aEGFR, primary screen, biochemical, biotinylated probe, 635/667 nm fluorescence (AID 1097); settings: higher = more signal;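 further: probe is a biotinylated anti-EGFR antibody binding compounds printed on slides; score combines fluorescence near 667 nm and signal to noise of each spot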
# Pro-neuregulin-1, membrane-bound isoform (Homo sapiens), sequence (Q02297 whole entry, looked up, the tested form may be a part, canonical isoform): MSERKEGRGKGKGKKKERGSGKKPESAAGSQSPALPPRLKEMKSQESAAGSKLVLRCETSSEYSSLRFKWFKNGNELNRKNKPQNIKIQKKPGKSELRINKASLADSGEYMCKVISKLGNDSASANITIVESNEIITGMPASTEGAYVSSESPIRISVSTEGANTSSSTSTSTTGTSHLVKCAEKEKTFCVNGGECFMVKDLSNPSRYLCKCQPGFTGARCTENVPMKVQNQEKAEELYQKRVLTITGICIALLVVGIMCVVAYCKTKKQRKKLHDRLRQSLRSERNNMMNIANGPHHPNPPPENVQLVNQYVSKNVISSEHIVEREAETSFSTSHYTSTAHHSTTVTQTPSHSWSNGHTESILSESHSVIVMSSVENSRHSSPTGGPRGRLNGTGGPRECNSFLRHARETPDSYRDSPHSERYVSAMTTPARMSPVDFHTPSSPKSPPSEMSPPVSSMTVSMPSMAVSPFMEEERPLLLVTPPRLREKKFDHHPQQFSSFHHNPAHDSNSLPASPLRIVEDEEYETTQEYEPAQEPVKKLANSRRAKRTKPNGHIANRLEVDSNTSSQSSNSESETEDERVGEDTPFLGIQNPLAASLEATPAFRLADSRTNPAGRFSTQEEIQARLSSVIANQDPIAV
# Neurogenic locus notch homolog protein 3 (Homo sapiens), sequence (Q9UM47 whole entry, looked up): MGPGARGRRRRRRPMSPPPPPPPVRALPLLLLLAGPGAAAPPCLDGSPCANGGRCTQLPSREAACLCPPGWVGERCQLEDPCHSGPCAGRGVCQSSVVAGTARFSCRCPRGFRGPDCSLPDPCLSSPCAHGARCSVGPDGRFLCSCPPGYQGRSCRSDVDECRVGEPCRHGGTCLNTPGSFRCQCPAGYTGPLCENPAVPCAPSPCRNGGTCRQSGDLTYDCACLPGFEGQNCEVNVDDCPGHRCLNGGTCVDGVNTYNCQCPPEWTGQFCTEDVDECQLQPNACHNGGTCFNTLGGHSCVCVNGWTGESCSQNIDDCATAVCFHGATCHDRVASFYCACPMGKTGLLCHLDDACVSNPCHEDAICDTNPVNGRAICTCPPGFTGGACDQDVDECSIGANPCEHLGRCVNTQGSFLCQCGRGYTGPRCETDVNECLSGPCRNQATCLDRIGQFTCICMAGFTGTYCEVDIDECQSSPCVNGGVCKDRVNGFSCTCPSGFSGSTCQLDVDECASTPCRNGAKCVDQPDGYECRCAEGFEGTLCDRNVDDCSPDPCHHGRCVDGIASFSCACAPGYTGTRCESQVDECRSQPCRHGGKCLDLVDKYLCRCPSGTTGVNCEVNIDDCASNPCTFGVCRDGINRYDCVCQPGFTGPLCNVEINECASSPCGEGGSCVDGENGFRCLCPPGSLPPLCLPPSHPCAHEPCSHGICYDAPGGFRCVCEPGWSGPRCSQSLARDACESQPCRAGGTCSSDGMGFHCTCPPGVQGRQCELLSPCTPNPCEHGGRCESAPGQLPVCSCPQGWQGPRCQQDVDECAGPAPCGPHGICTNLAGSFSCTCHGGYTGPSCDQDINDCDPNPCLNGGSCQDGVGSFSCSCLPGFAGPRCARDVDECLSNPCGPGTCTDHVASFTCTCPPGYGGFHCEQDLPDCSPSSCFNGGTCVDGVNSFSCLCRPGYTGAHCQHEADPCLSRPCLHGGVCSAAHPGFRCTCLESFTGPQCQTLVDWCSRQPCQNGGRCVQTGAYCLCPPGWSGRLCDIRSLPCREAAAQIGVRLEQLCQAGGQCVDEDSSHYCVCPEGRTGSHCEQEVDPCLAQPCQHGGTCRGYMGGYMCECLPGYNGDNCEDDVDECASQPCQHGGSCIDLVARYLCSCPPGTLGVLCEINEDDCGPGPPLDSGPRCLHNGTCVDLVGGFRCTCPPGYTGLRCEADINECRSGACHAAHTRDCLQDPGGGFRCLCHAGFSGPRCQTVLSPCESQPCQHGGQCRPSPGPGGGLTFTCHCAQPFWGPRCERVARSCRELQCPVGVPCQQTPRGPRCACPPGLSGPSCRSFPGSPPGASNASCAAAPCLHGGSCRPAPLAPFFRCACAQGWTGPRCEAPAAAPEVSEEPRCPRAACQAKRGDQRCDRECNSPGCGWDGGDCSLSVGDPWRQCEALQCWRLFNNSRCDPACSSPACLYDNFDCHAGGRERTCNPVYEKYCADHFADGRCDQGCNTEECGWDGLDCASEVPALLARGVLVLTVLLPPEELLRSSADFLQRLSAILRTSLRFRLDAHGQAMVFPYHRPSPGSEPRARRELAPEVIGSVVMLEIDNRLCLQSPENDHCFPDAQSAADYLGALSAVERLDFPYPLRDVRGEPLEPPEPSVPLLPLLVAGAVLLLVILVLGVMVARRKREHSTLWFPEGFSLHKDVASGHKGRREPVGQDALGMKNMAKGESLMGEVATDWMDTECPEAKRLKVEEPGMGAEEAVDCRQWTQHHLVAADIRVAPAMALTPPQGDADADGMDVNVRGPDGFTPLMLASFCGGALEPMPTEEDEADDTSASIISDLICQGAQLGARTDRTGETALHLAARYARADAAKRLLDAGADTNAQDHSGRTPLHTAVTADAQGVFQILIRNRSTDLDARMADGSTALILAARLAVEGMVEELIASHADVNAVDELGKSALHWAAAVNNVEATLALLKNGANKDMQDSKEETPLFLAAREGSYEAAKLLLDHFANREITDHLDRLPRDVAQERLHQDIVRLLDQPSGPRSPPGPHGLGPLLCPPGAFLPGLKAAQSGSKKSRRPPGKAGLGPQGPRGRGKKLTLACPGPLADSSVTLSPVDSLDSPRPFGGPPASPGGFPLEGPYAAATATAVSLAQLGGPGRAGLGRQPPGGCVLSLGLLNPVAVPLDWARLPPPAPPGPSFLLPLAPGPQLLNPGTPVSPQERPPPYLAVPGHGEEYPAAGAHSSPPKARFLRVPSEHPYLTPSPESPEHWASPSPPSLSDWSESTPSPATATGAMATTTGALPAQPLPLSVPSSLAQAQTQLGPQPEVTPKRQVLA
# Torsin-1A-interacting protein 2 (Homo sapiens), sequence (Q8NFQ8 whole entry, looked up): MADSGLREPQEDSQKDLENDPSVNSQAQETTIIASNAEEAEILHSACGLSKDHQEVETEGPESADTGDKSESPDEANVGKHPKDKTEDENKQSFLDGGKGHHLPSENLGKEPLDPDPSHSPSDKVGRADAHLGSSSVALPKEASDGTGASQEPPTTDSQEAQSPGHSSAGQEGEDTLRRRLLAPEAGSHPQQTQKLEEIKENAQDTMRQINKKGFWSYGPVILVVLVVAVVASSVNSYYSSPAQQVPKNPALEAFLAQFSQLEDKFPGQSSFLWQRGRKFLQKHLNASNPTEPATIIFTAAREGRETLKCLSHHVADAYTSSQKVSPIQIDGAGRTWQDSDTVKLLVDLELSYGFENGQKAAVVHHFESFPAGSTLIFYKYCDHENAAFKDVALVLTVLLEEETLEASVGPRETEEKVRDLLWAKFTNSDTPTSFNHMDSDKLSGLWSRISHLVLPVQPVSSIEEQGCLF
Compound,composite z-score [1],composite z-score [2],composite z-score [3],composite z-score [4],composite z-score [5],composite z-score [6],composite z-score [7],z-score [8],composite z-score [9],composite z-score [10],composite z-score [11],z-score [12],z-score [13],z-score [14],composite z-score [15],z-score [16],composite z-score [17],composite z-score [18],composite z-score [19],composite z-score [20]
O=C1C[C@]2(c3ccc([N+](=O)[O-])cc3)C(=O)N(CC(F)(F)F)c3cc(CO)ccc3[C@H]2N1C1CCCCC1,0.342,-0.819,-0.148,-0.91,-0.488,-0.722,-1.5,0.0655 (inactive),-0.167,-0.226,0.137,0.926 (inactive),-0.378 (inactive),-1.03 (inactive),-0.0451,0.685 (inactive),-0.216,-0.425,-1.41,-0.201
COC(=O)[C@@]1(CCS(=O)(=O)c2ccccc2)N=C(c2ccc(OCCCO)cc2)O[C@H]1c1ccccc1CN=[N+]=[N-],0.959,0.38,-0.0533,-0.303,0.914,0.975,1.23,-3.26 (inactive),0.883,-0.0634,1.38,0.265 (inactive),1.18 (inactive),34.4 (active),3.01,0.706 (inactive),0.0054,0.338,1,0.127
C=CCC(OC(C)=O)[C@@H]1[C@@H](N(Cc2cc3ccccc3o2)C(=O)c2cccc3ccccc23)c2cc(OCCCO)ccc2N1C(=O)c1ccc(-c2ccccc2)cc1 (stereo not given in full),0.118,-0.203,-0.108,0.0904,0.0918,0.142,-0.164,-0.408 (inactive),0.101,-0.137,-0.101,0.109 (inactive),-0.847 (inactive),0.0344 (inactive),0.581,1.78 (inactive),-0.0674,0.293,-0.527,0.0969
COc1ccccc1CN1C(=O)c2ccccc2[C@@H](C(=O)NC2CC2)[C@@H]1c1ccc(CO)cc1,0.11,0.293,0.0233,0.986,1.48,1.12,1.29,-3.17 (inactive),0.592,0.075,1.54,0.827 (inactive),-0.392 (inactive),0.344 (inactive),2.28,0.772 (inactive),0.488,1.47,1.06,0.194
O=C1O[C@H](c2ccccc2)[C@H](c2ccccc2)N2[C@H]1[C@@H](C(=O)N1CCCCCCC1)[C@]1(C(=O)Nc3ccc(C#CC4=CCCCC4)cc31)[C@H]2c1ccc(OCCO)cc1,3.55,2.01,0.917,0.965,1.6,2.38,1.3,0.677 (inactive),3.36,3.42,1.53,0.42 (inactive),-2.08 (inactive),2.79 (inactive),3.7,2.64 (inactive),1.72,1.72,1.02,1.07
COc1cc(Br)cc(C(O)C2C=CC3C(=O)N(C)C(=O)C3N2N2CCCCC2)c1OC (stereo not given),0.0974,-1.02,-0.053,-0.207,0.224,0.818,1.31,0.876 (inactive),0.347,0.0677,-0.962,0.733 (inactive),1.13 (inactive),1.73 (inactive),1.49,-1.54 (inactive),0.118,-1.27,-0.702,0.0122
NCCCCCNC(=O)[C@@H]1C[C@@H]2C(=O)N[C@@H](Cc3ccccc3)C(=O)N2[C@@H]1c1ccc(O)cc1,0.266,0.0499,0.0257,0.507,1.12,1.05,1.24,0.227 (inactive),0.918,-0.175,1.31,-0.247 (inactive),-0.448 (inactive),-0.367 (inactive),1.66,-0.811 (inactive),-0.0717,0.923,0.452,0.0381
CC1CC/C=C\[C@H]2OC34C=CCN(C(C)(C)C)C(=O)[C@H]3N(C(C)CO)C(=O)[C@@H]4C2C(=O)O1 (stereo not given in full),0.101,-0.702,-0.128,-0.414,-1.04,-0.486,0.061,-0.486 (inactive),-0.39,-0.0296,-0.282,0.214 (inactive),-0.538 (inactive),-0.0168 (inactive),-0.656,-0.434 (inactive),-0.207,0.0449,-0.454,-0.27
CN1C(=O)C2C=CC(C(O)c3ccccc3)N(N(c3ccccc3)c3ccccc3)C2C1=O (stereo not given),-0.034,0.287,0.0561,0.332,0.924,0.647,0.553,0.815 (inactive),0.474,0.245,-0.124,0.0175 (inactive),0.808 (inactive),0.495 (inactive),0.317,-0.642 (inactive),0.603,0.141,0.422,-0.0668
[N-]=[N+]=NCc1ccccc1[C@@H]1OC(c2ccc(OCCCO)cc2)=N[C@]1(Cc1ccccc1)C(N)=O,0.0286,-0.187,0.0062,0.98,1.6,1.99,1.29,2.02 (inactive),1.35,-0.249,1.48,-0.368 (inactive),-2.27 (inactive),-0.784 (inactive),3.36,0.455 (inactive),0.227,0.683,1.06,0.154
CC(C)N1C(=O)[C@@]2(Cc3ccccc31)c1ccccc1C(=O)N(Cc1ccccc1Cl)[C@H]2c1ccc(CO)cc1,-0.0423,-0.149,-0.177,-0.272,-0.791,-0.371,0.0118,-0.426 (inactive),-0.377,-0.319,0.477,-1.05 (inactive),-1.17 (inactive),-2.86 (inactive),-0.203,-1.25 (inactive),-0.153,-0.665,-0.942,-0.152
COCCOC(=O)N1C(=O)[C@@]2(c3cc(C#Cc4ccc(OC)cc4)ccc31)[C@H](c1ccccc1OCCO)N1[C@H](c3ccccc3)[C@H](c3ccccc3)OC(=O)[C@H]1[C@@H]2C(=O)NC[C@H](O)c1ccccc1,-0.532,0.579,-0.0744,0.514,1.09,1.12,1.3,0.19 (inactive),0.499,-0.0346,1.53,2.89 (inactive),2.09 (inactive),7.27 (inactive),2.86,-0.0186 (inactive),-0.0304,1.17,1.04,-0.0267
COc1cc2c(cc1OC)CN(C(=O)[C@H]1[C@@H]3C(=O)O[C@@H](c4ccccc4)[C@@H](c4ccccc4)N3[C@@H](c3ccc(O)cc3)[C@]13C(=O)Nc1ccccc13)CC2,0.418,0.814,-0.0282,0.681,-0.0554,1.41,1.38,-1.09 (inactive),-0.0422,0.0129,1.27,1.16 (inactive),0.536 (inactive),1.74 (inactive),2.32,-0.204 (inactive),-0.139,0.0366,0.518,-0.191
COc1ccc(/C=C/C=O)cc1,-0.0583,0.144,-0.0982,0.19,0.173,-0.802,-0.562,0.599 (inactive),0.0803,0.0975,0.722,1.17 (inactive),-7.83 (inactive),1.01 (inactive),-0.714,0.0062 (inactive),-0.15,0.775,0.271,-0.045
CN1C(=O)C2C=CC(C(O)c3ccco3)N(Nc3ccccc3)C2C1=O (stereo not given),0.034,0.438,0.0772,0.321,1.06,1.51,1.28,0.0122 (inactive),-0.104,-0.0581,0.941,0.312 (inactive),0.899 (inactive),1.74 (inactive),2.52,-1.37 (inactive),0.0569,0.139,0.275,-0.0976
COC(=O)[C@@]1(Cc2ccccc2)[C@H]2c3cc(C(=O)N(C)C)n(Cc4ccsc4Br)c3C[C@H]2CN1C(=O)c1ccccc1,0.102,0.106,0.215,0.746,1.61,0.823,1.12,0.332 (inactive),1.67,-0.113,-0.481,1.04 (inactive),1.17 (inactive),2.66 (inactive),3.32,0.166 (inactive),0.313,0.0244,1.05,0.196
COC(=O)[C@@]1(Cc2ccc(OC)cc2)[C@@H]2C(=CC(=O)[C@H]2CC(=O)C(=O)N2CCCC2)CN1C(=O)c1ccccc1,0.156,-0.601,-0.0124,0.224,1.6,1.02,1.25,2.91 (inactive),1.1,1.41,-1.55,0.201 (inactive),0.097 (inactive),0.176 (inactive),2.99,0.355 (inactive),0.336,0.0255,0.735,0.386
[N-]=[N+]=NCc1ccccc1[C@@H]1OC(c2ccc(OCCCO)cc2)=N[C@]1(Cc1ccccc1)C(=O)NCC(O)CO (stereo not given in full),0.798,0.42,0.126,0.343,-0.119,1.84,1.2,-0.339 (inactive),0.421,0.132,1.25,-0.427 (inactive),0.0493 (inactive),-0.659 (inactive),3.44,0.123 (inactive),0.414,0.238,-0.27,0.411
COCCOC(=O)N1C(=O)[C@@]2(c3cc(C#CCCO)ccc31)[C@H](C(=O)N1CCCCCCC1)[C@H]1C(=O)O[C@H](c3ccccc3)[C@H](c3ccccc3)N1[C@@H]2c1ccc(OCCO)cc1,3.17,0.912,0.68,0.395,1.25,1.01,1.18,-1.07 (inactive),2.87,0.0111,1.51,1.33 (inactive),1.3 (inactive),2.08 (inactive),3.52,0.584 (inactive),1.53,1.55,0.93,1.04
CC(C)=CCN[C@H](CO)c1ccccc1,-0.122,-0.428,-0.0732,0.897,0.794,-0.419,0.249,1.07 (inactive),-0.0489,0.0129,-0.198,-0.613 (inactive),-4.99 (inactive),-1.32 (inactive),0.138,-0.291 (inactive),-0.236,0.346,-0.0083,-0.203
